CTSL1 counter: Fasciola hepatica cathepsin L1 inhibitors, primary screen, counter-screen for PFM18AAP inhibitor project, biochemical, QFRET, fluorogenic peptide substrate; recombinant F. hepatica cathepsin L1, Z-Leu-Arg-MCA fluorescence; inhibition, % at 5.96 µM; 300,000 tested, 0.49% active; AID 1906, 2009;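 active = inhibition above the mean of all tested compounds plus 3 SD, set per screening campaign, cut at about 17% in these data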;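 note: 0% = plate median of test compound wells and 100% = 1 µM Z-Phe-Ala-diazomethylketone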
TPT1 inhibitor: Candida albicans TPT1 enzyme inhibitors, primary screen, biochemical, fluorescence polarization. tRNA 2'-phosphotransferase TPT1 (Candida albicans SC5314). recombinant caTPT1, FP RNA substrate dephosphorylation. inhibition, % at 5 µM. 300,000 tested, 0.81% active. AID 1962, 2009;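 active = inhibition above the mean of all tested compounds plus 3 SD, set per screening campaign, cut at about 24% in these data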;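 note: plate controls were DMSO alone for no effect and ferristatin control at 100 nM for full effect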
PHOSPHO1 inh: PubChem AID 1565. Phosphoethanolamine/phosphocholine phosphatase (Homo sapiens), Q8TCT1. 290,000 tested, 1.1% active. recombinant PHOSPHO1, absorbance phosphatase assay. inhibition, % at 13.3 µM; in the data active = inhibition above about 60%
Rpn11 block: Rpn11 (PSMD14) deubiquitinase inhibitors, primary screen, biochemical, fluorescence polarization, uHTS | 26S proteasome non-ATPase regulatory subunit 14 (Homo sapiens), O00487 | inhibition, % at 20 µM | 360,000 tested, 0.59% active | human 26S proteasome, Ub4-pepOG fluorescence polarization; 20S core pre-blocked with epoxomicin | AID 588493, 2011;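 active = inhibition at 20 µM, scaled to each plate's controls, above about 33%, limit read from the data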
HNF4A DNA FP: change in binding of human HNF4A to DNA, primary screen, biochemical, fluorescence polarization, FITC-DNA; activity change, % at 10 µM; 360,000 tested, 0.3% active; Hepatocyte nuclear factor 4-alpha (Homo sapiens), P41235; 1 h; in the data active = activity change above about 30%, passing the limit was not always enough
Target sequence (P41235 whole entry, looked up): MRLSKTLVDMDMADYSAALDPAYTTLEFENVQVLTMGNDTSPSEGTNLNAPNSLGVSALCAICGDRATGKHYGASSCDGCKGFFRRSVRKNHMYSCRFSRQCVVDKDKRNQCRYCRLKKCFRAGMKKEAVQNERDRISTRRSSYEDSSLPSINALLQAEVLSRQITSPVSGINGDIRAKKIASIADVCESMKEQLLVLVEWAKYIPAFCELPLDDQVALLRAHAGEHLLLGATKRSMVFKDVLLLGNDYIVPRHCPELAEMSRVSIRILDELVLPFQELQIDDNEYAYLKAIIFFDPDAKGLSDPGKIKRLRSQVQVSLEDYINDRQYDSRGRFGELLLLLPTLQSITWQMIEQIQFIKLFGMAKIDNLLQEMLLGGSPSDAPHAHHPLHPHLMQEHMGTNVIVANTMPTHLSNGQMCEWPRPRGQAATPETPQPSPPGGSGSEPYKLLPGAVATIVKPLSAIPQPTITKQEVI
CendR NRP1 mod: modulators of CendR peptide binding to NRP-1, primary screen, biochemical, fluorescence polarization, uHTS. Neuropilin-1 (Homo sapiens), O14786. FAM-RPARPAR peptide binding to NRP-1. inhibition, % at 25 µM. 360,000 tested, 0.85% active. AID 602438, 2012;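 active = inhibition or corrected inhibition above about 18%, plus a signal ratio from 0.5 to 1.5, limit read from the data, passing the limit was not always enough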
An asterisk follows results filed as active; · = not tested or not shown. Rows were chosen to be rich in hits. Some 3.3% of all compounds tested hit in one or more screens of this group.

SMILES	CTSL1 counter	TPT1 inhibitor	PHOSPHO1 inh	Rpn11 block	HNF4A DNA FP	CendR NRP1 mod
Cc1cnn(CCC(=O)NNC(=S)Nc2ccccc2)c1	-3	3	60	-2	2	1
C=CCN(CC=C)Cc1cc(=O)oc2cc(C)c(Cl)cc12	·	·	·	7	1	12
CCOC(=O)c1ccc(-c2c(-c3cc(OC)c(OC)c(OC)c3)noc2C)cc1F	-1	-3	10	3	0	25*
Cc1ccccc1C(=O)OC1OC(=O)C(Cl)=C1Nc1ccc(C(=O)O)cc1 (centres undefined)	-4	-2	4	0	1	-4
COC(=O)c1c(C)[nH]c(C(=O)C(C)Sc2nnc(-c3cc(OC)c(OC)c(OC)c3)o2)c1C (centres undefined)	-1	-6	-11	-2	0	-1
CSc1nc(C=Nc2ccccc2Cl)c(O)n1Cc1cccc(Cl)c1	-2	2	88*	-5	1	6
Cc1ccc(Cl)cc1NC(=O)CNC(=O)N1CC(=O)Nc2ccccc21	0	0	80*	-1	2	-2
Cc1cnc(C(=O)OCC(=O)N2CC(C)CC(C)C2)cn1 (centres undefined)	·	·	·	0	-3	6
CCOC(=O)c1c(/N=C/C2C(=O)CCCC2=O)sc2c1CCCC2	3	-8	-22	0	7	14
CCCCCCC1CC(CSC(=N)N)OC1=O (centres undefined)	1	-1	-3	-3	2	-10
Cc1c(C)n2c(SCC(=O)N3CCC(C)CC3)nnc2[nH]c1=O	2	-1	·	3	1	24*
CCOc1ccc2noc3c2c1C(=O)c1ccccc1-3	2	-92	62*	-212	-89	126
NNc1ccc([N+](=O)[O-])c2[nH][nH]c(=O)c12	·	·	·	10	-71	29*
O=C(CSc1nnc(C2CC2)n1Cc1ccccc1)c1cc2ccccc2o1	0	20	97*	19	3	-21
COc1cccc(/C=C2\SC(=S)N(CCCC(=O)Nc3cccc(C(=O)O)c3)C2=O)c1	·	·	·	-4	0	-17
COc1cc2ccccc2cc1C(=O)N/N=C/c1ccc2c(c1)OCO2	·	·	61*	2	2	1
CCOC(=O)C1(C)CCCN1C(=O)c1cncc(Br)c1 (centres undefined)	·	·	·	3	3	4
CCCCCC(=O)Nc1nc(C)c(-c2csc(Nc3cc(Cl)ccc3C)n2)s1	-2	5	70*	-4	2	4
Cc1ccccc1-n1c(C)nnc1SCC(=O)NCC1CCCO1 (centres undefined)	3	-3	67*	-9	-1	-4
Clc1cccc(Cl)c1/C=C/c1ccn[nH]1	1	-3	37	-9	1	-6
CCn1c(-c2ccccc2Cl)nn(CC(=O)Nc2ccccc2C)c1=S	9	-9	100*	0	0	-4
C=CC(C)(C)O[C@@H]1O[C@H](CO)[C@@H](O)[C@H](O)[C@H]1O	·	·	·	4	2	-2
CCOC(=O)[C@H](O)[C@@H](O)c1cccc([C@H](O)[C@@H](O)C(=O)OCC)c1	1	-6	-36	-1	-3	24*
Cc1ccc(NC2=C(Cl)C(=O)OC2OC(=O)c2ccco2)cc1C (centres undefined)	54*	-3	-9	-4	-1	5
CC(C)(C)N1C(=O)Cc2c1nc(N)c1c(N)nc(N3CCCCC3CO)c(C#N)c21 (centres undefined)	105*	2	9	12	6	7
SMILES	CTSL1 counter	TPT1 inhibitor	PHOSPHO1 inh	Rpn11 block	HNF4A DNA FP	CendR NRP1 mod
Cc1cc(C)n(CC2CC(=O)N(c3ccccc3)C2=O)n1 (centres undefined)	3	0	20	-7	0	29*
Cc1cc(=O)oc2cc(NS(=O)(=O)c3ccccc3)ccc12	4	3	12	3	0	13
COC(=O)c1sccc1NC(=O)c1ccc(C#N)cc1	1	1	33	61*	3	-11
Cc1ccc(-n2ncc3c(=O)n(CC(=O)N4CCCc5ccccc54)cnc32)cc1C	·	·	14	-2	0	-11
CCCS(=O)(=O)c1nc(S(=O)(=O)c2ccc(C)cc2)c(N2CCCC2)s1	-2	-1	-25	-6	-4	19*
Cc1cc(NC(=O)CCC(=O)NNC(=O)c2ccc(C(C)(C)C)cc2)no1	-12	0	1	2	5	36*
Cc1ccccc1Nc1cc(=O)oc2ccccc12	-2	-3	-2	2	-3	22*
O=C(ONC1=NCCCCC1)c1ccc([N+](=O)[O-])cc1	-9	1	11	3	3	-6
O=C1C=C(c2ccccc2)C[C@H](c2cccs2)[C@H]1n1nnc([N+](=O)[O-])n1	33*	0	-18	-9	-6	-16
Cc1ccc2oc(-c3ccc(C)c(NC(=S)NC(=O)c4cccs4)c3)nc2c1	-2	-1	-4	26	5	-8
COC(=O)c1ccn(C(=O)c2ccc(Cl)cc2)n1	-3	0	-26	3	2	28*
CCOC(=O)C1=CCN(S(=O)(=O)c2ccccc2C)C1c1ccccc1 (centres undefined)	·	·	·	0	0	6
Cc1cc(C(F)(F)F)nn1CC(=O)NNC(=S)Nc1cccc(Cl)c1	-3	-3	1	-2	2	11
CC(=O)NC1CC2CCCC(C1)N2C(=O)Nc1ccc(Cl)c(C(F)(F)F)c1 (centres undefined)	0	-3	-3	7	30*	12
OC[C@@H]1CN(Cc2ccc(F)cc2)C[C@H](n2cnc3c(N4CCN(c5ccccc5)CC4)ncnc32)O1	·	·	·	3	-2	-7
CCCCCc1c(C)nc(Nc2ccccc2)[nH]c1=O	-1	0	17	3	-3	38*
Cc1ccc(NC(=O)CN(C)CC(=O)Nc2ccc3c(c2)OCO3)cc1	·	·	·	-1	-2	22*
Clc1cccc(CNc2ccn3nc(-c4cccs4)cc3n2)c1	·	·	·	8	-3	-8
N#Cc1c(-c2ccco2)c2c([nH]c1=S)CCCC2	1	4	62*	12	6	-23
CCCCC1=CC2=CC(=O)C(C)(OC(=O)CC)C(=O)C2=CN1C(CO)CO (centres undefined)	-1	-4	-4	-17	-2	35*
O=C(C1=C(O)C(=O)N(CCCN2CCOCC2)C1c1ccccn1)c1cc2ccccc2o1 (centres undefined)	3	-1	79*	2	5	8

Compound activity deposited in PubChem by several laboratories.
